Source: PubChem BioAssay AID2726 (Broad Institute, 2010)
Some of the results follow. The source made the active and inactive calls.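 How the source made its calls: active means every replicate shows growth inhibition above 50%; inconclusive means at least half, but not all, replicates pass that cutoff; inactive means fewer than half of replicates pass it.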

Test: Vibrio harveyi growth inhibition, confirmation, counter-screen for AI-2 quorum sensing project, JMH597 strain, OD600 absorbance (AID 2726)
Settings: 9 h, at 7.5 µM, stronger effect = higher value, lacks LuxN and CqsS sensors

| Structure (SMILES) | growth inhibition |
| --- | --- |
| Cc1ccc(NC(=O)C2CC2c2ccccc2)cc1 (stereo not given) | -14.1% (inactive) |
| O=C(Nc1ccc(F)c(Cl)c1)C1CCN(S(=O)(=O)c2cccnc2)CC1 | -9.31% (inactive) |
| O=C(/C=C/c1ccc2c(c1)OCCO2)c1ccc(O)cc1 | 2.39% (inactive) |
| O=C(CCC(=O)c1cccs1)Nc1nc2ccccc2s1 | -16.4% (inactive) |
| O=C(COC(=O)C1CCCCC1)Nc1ccc([N+](=O)[O-])cc1 | -6.27% (inactive) |
| COc1cccc(NC(=O)NCc2ccc(F)cc2)c1 | -8.06% (inactive) |
| Cc1nn(CC(=O)Nc2ccc(F)cc2)c(=O)c2ccccc12 | 2.73% (inactive) |
| O=C(/C=C/c1ccc2c(c1)OCO2)NCc1ccc(F)cc1 | 4.99% (inactive) |
| CC(C)(C)c1ccc(OC2=CS(=O)(=O)c3ccccc32)cc1 | 31.5% (inactive) |
| Cc1ccc(NS(=O)(=O)c2ccc3c(c2)NC(=O)CO3)cc1 | -1.97% (inactive) |
| Cc1ccsc1C(=O)OCC(=O)c1cc2ccccc2o1 | 32.2% (inactive) |
| Cc1cccc(CSc2ccc(-c3cccs3)nn2)c1 | 18.7% (inactive) |
| Cc1ccc(Cc2nc(-c3cccc(C)c3)no2)cc1 | 30.5% (inactive) |
| COC(=O)c1ccc(SCc2ccccc2)nc1 | 13.9% (inactive) |
| Cc1ccc(Oc2cnn(-c3ccccc3)c(=O)c2Br)cc1 | -6.12% (inactive) |
